Holding throughout (experiment): NCI-60 one-dose screen, 48 h (100 = growth as untreated, 0 = no growth, -100 = all killed)
One test has as its system NCI-H23 lung. The following applies: 10 µM unless noted.
A further test has as its system NCI-H226 lung. Conditions: 10 µM unless noted.
Another test concerns NCI-H322M lung. Conditions: 10 µM unless noted.
For the next test, the system named is HOP-62 NSCLC. The following applies: 10 µM unless noted.
A further test has as its system NCI-H460 lung. The following applies: 10 µM unless noted.
The subject of the next test is HOP-92 NSCLC. The following applies: 10 µM unless noted.
For a further test, the system named is NCI-H522 lung. The following applies: 10 µM unless noted.
The test system of a further test is A549/ATCC NSCLC. The following applies: 10 µM unless noted.
In the next test the test system is 786-0 renal. Conditions: 10 µM unless noted.
Another test relates to COLO 205 colon. The following applies: 10 µM unless noted.
A further test concerns DU-145 prostate. Conditions: 10 µM unless noted.
For the next test, the system named is K-562 leukemia. Conditions: 10 µM unless noted.
Another test has as its system MALME-3M melanoma. The following applies: 10 µM unless noted.
The next test has as its system MDA-MB-231 breast. Conditions: 10 µM unless noted.
Another test deals with RXF 393 renal. The following applies: 10 µM unless noted.
The next test concerns SF-268 CNS. The following applies: 10 µM unless noted.
The subject of the next test is SF-295 CNS. Conditions: 10 µM unless noted.
The next test deals with SF-539 CNS. Conditions: 10 µM unless noted.
The subject of another test is M14 melanoma. Conditions: 10 µM unless noted.
A further test has as its system UACC-257 melanoma. The following applies: 10 µM.

Compounds without any hit were thinned out: in the full panel of roughly 83,000, 20% have a hit.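 Plates (96-well) were seeded with cells, treated with compound at one concentration, and incubated for 48 hours before percent growth was determined.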 Values without a mark were called inactive. The source made the active and inactive calls. Rule for the calls: active = growth percent below 10; inactive = the rest.

Take `O=[N+]([O-])c1ccc(S(=O)(=O)N2CCN(c3ccnc4cc(Cl)ccc34)CC2)c([N+](=O)[O-])c1`: the growth with NCI-H23 lung is 97.2%; in the test on NCI-H226 lung, 83.7%; in the test on NCI-H322M lung, 107%; with HOP-62 NSCLC, 96.4%; in the test on NCI-H460 lung it was 99.2%; in the test with HOP-92 NSCLC, 82.1%. For the same compound, the growth in the test with NCI-H522 lung is 46.1%; in the test on A549/ATCC NSCLC, 99.2%; in the test with 786-0 renal, 80.8%; with COLO 205 colon, 91.4%; in the test with DU-145 prostate, 92.3%; in the test on K-562 leukemia, 18%. In addition, the growth was 76.2% in the test with MALME-3M melanoma; 85.3% with MDA-MB-231 breast; 74% with RXF 393 renal; 86% in the test with SF-268 CNS; 100% with SF-295 CNS; 93.5% in the test on SF-539 CNS. In addition, the growth in the test on M14 melanoma is 92.2%.

For `CCC(=O)Oc1ccc2c(c1)CC[C@@H]1[C@@H]2CC[C@]2(C)C[C@H](OC(=O)CC)C[C@@H]12`, the growth in the test on NCI-H23 lung is 79.1%; in the test with NCI-H226 lung, 99.9%; in the test on NCI-H322M lung, 92.6%; in the test with HOP-62 NSCLC, 64.1%; in the test with NCI-H460 lung, 62.6%; in the test on HOP-92 NSCLC it was 62.8%. Besides, the growth with NCI-H522 lung is 32.1%; in the test on A549/ATCC NSCLC, 71.5%; with 786-0 renal, 67.9%; with COLO 205 colon, 118%; in the test with DU-145 prostate, 79.2%; with K-562 leukemia, 29.4%. Further, the growth in the test with MALME-3M melanoma is 80.1%; in the test with MDA-MB-231 breast, 71.4%; in the test on RXF 393 renal it was 86.2%; in the test with SF-268 CNS it was 80.1%; with SF-295 CNS it was 51.6%; with SF-539 CNS it was 76.6%. Further, the growth with M14 melanoma was 50.5%.

`Cc1cc2c(C(C)C)c(O)c(O)c(C=NCCCCC(=O)O)c2c(O)c1-c1c(C)cc2c(C(C)C)c(O)c(O)c(C=NCCCCC(=O)O)c2c1O`: the growth was 33.8% with NCI-H23 lung; 85.2% in the test with NCI-H226 lung; 46% in the test on NCI-H322M lung; 50% with HOP-62 NSCLC; 23.8% in the test on NCI-H460 lung; 22.6% with HOP-92 NSCLC. Further, the growth is 23.4% in the test with NCI-H522 lung; 49.1% with A549/ATCC NSCLC; 49.1% in the test on 786-0 renal; 41.1% in the test with COLO 205 colon; 63.8% with DU-145 prostate; 26.4% with K-562 leukemia. In addition, the growth in the test on MALME-3M melanoma was 78.8%; in the test with MDA-MB-231 breast it was 40%; with RXF 393 renal it was 57%; in the test with SF-268 CNS it was 44.2%; with SF-295 CNS, 27.3%; in the test on SF-539 CNS, 42.2%. Also, in the test with M14 melanoma, the growth was 66.9%.

Turning to `Nc1c(C(=O)Nc2cccc(Cl)c2Cl)sc2nc3c(cc12)C(=O)CCC3`, the growth is 76.1% in the test with NCI-H23 lung; 87% in the test with NCI-H226 lung; 76.7% with NCI-H322M lung; 95.3% with HOP-62 NSCLC; 20% in the test with NCI-H460 lung; 91.5% in the test on HOP-92 NSCLC. Also, the growth in the test on NCI-H522 lung is 12.5%; with A549/ATCC NSCLC, 37.5%; in the test on 786-0 renal, 92.4%; in the test with COLO 205 colon, 25.8%; in the test on DU-145 prostate, 96.2%; with K-562 leukemia, 42.1%. The growth with MALME-3M melanoma is 68.6%; in the test on MDA-MB-231 breast, 71.8%; in the test on SF-268 CNS, 103%; with SF-295 CNS, 35.8%; in the test on SF-539 CNS it was 105%; in the test with UACC-257 melanoma, 76.9%. Moreover, in the test on M14 melanoma, the growth is 80.8%.

With `COc1cc(-c2n[nH]nc2-c2ccc3c(c2)OCCO3)cc(OC)c1OC`, the growth was 22.8% with NCI-H23 lung; 75.7% in the test on NCI-H226 lung; 51.4% in the test on NCI-H322M lung; 8.87% (active) in the test with HOP-62 NSCLC; 2.69% (active) in the test with NCI-H460 lung; 24.3% in the test with HOP-92 NSCLC. In addition, the growth was -44.5% (active) in the test on NCI-H522 lung; 16.5% in the test with A549/ATCC NSCLC; 20.9% in the test with 786-0 renal; -85.7% (active) with COLO 205 colon; 10% in the test with DU-145 prostate; 8.96% (active) with K-562 leukemia. The growth in the test with MALME-3M melanoma is 69.7%; in the test on MDA-MB-231 breast, 33.3%; with SF-268 CNS, 15.9%; in the test with SF-295 CNS, 2.6% (active); in the test on SF-539 CNS, -35.9% (active); with UACC-257 melanoma it was 61.7%. The growth with M14 melanoma was 16.5%.

With `CCN(CC)CCCNc1nc(C)cc(Nc2ccc3nc(C)cc(N)c3c2)n1`, the growth was 93% with NCI-H23 lung; 104% in the test on NCI-H226 lung; 95.5% in the test with NCI-H322M lung; 81% in the test with HOP-62 NSCLC; 110% in the test with NCI-H460 lung; 97.5% in the test with HOP-92 NSCLC. Also, the growth is 93.3% in the test with NCI-H522 lung; 81% in the test with A549/ATCC NSCLC; 97.8% in the test on 786-0 renal; 97.4% in the test on COLO 205 colon; 116% with DU-145 prostate; 106% in the test on K-562 leukemia. In addition, the growth with MALME-3M melanoma was 107%; in the test with MDA-MB-231 breast, 103%; in the test on RXF 393 renal it was 117%; with SF-268 CNS it was 92.9%; in the test with SF-295 CNS it was 95.1%; in the test on SF-539 CNS it was 103%. The growth in the test with M14 melanoma is 96.6%.

In the case of `COc1cc(/C=C/C(=O)c2ccccc2O)ccc1OCCCOc1cc2c(cc1OC)C(=O)N1CCC[C@H]1C=N2`, the growth was 3.19% (active) in the test on NCI-H23 lung; -3.94% (active) in the test on NCI-H226 lung; -10.6% (active) in the test on NCI-H322M lung; 9.86% (active) in the test on HOP-62 NSCLC; -18.1% (active) in the test with NCI-H460 lung; -27.4% (active) in the test with HOP-92 NSCLC. Also, the growth in the test with NCI-H522 lung is -9.43% (active); in the test with A549/ATCC NSCLC, 6.93% (active); in the test with 786-0 renal, -44.8% (active); in the test with COLO 205 colon, -3.82% (active); with DU-145 prostate, 2.53% (active); in the test with K-562 leukemia, 76.3%. The growth with MALME-3M melanoma is -73.1% (active); in the test with MDA-MB-231 breast, -20.6% (active); in the test on RXF 393 renal, -44.6% (active); in the test with SF-268 CNS, 0.95% (active); in the test with SF-295 CNS it was -11% (active); in the test with SF-539 CNS, -1.54% (active). The growth in the test on M14 melanoma was -7.64% (active).

For the compound `Cc1cc(Nc2nc(-c3ccncc3)nc3ccccc23)n[nH]1`, the growth in the test on NCI-H23 lung was 80.2%; in the test on NCI-H226 lung, 79.1%; in the test on NCI-H322M lung, 75.7%; in the test on HOP-62 NSCLC it was 95.1%; with NCI-H460 lung, 66.1%; in the test on HOP-92 NSCLC it was 54.9%. Also, the growth is 58.7% in the test with NCI-H522 lung; 41.9% in the test with A549/ATCC NSCLC; 48.2% in the test on 786-0 renal; 31.7% with COLO 205 colon; 79.7% in the test with DU-145 prostate; 38.1% with K-562 leukemia. Also, the growth with MALME-3M melanoma was 88.8%; in the test with MDA-MB-231 breast, 84.1%; in the test with SF-268 CNS it was 70.1%; with SF-295 CNS it was 69.9%; with SF-539 CNS it was 59.5%; with UACC-257 melanoma, 90%. Moreover, in the test with M14 melanoma, the growth is 65.7%.

For the origin of these results see PubChem BioAssay (NCI).
